# EPAC2 ag – EPAC2 (human) agonism | Q8WZA2 | EPAC2 activation, biochemical qHTS; response scale: 100% = 6.5 mM cAMP response | Potency, µM (titrated, usually from 154 µM), without a hit: top-dose activation, actives largely listed as activators | 360,000 tested, 0.079% active; further: potency means the concentration at half of the fitted maximal effect; nearly all actives have a fitted effect of over 50% in size
#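 Compounds were added across a concentration range to EPAC2 (100 nM), RAP1B-BODIPY-GDP (250 nM) and GDP (50 uM). After 5 min at room temperature, fluorescence was recorded at 5-min intervals for 30 min.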
# EPAC1 ag – agonists of human EPAC1; 360,000 tested, 0.073% active; AID 720707; Potency, µM (highest dose often 154 µM), for the others: top-dose activation, usual class: activators; EPAC1 agonist qHTS, biochemical assay; response scale: 100% = response to 6.5 mM cAMP; further: potency means the concentration at half of the fitted maximal effect; nearly all actives have a fitted effect of over 60% in size
#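 Normalized to 6.5 mM cAMP, activity reflects EPAC1-catalysed release of BODIPY-GDP from Rap1B, followed kinetically over 30 min at 480 nm excitation, 540 nm emission. Reaction contained 100 nM EPAC1, 250 nM Rap1B-BODIPY-GDP, 50 uM GDP.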
# EPAC1 antag – EPAC1 (human) antagonism | EPAC1 GEF assay, Rap1b-BODIPY-GDP exchange fluorescence | 360,000 tested, 0.14% active | AID 720709 | Potency, µM (series often up to 115 µM), for the others: top-dose activity change, negative = inhibition, most hits filed as inhibitors;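 further: potency means the concentration at half of the fitted maximal effect; plate controls were vehicle for no effect and positive control for full effect; nearly all actives have a fitted effect of over 50% in size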
# Coupling enz – inhibits coupling enzyme system, counter-screen for aldolase hits; coupling enzyme system counterscreen, AmpLite Red fluorescence; activity change, negative = inhibition, % at 58.2 µM, hits read low; 290,000 tested, 0.67% active; in the data active means activity change below about -30%; further: on the % scale 0 is the no-effect control and ±100 the full control effect
#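 Fluorescence at 525 nm excitation and 598 nm emission measured inhibition of the coupled detection system without aldolase. Compounds (at 57.5 uM final) were preincubated 10 min at room temperature with coupling enzyme reagent before a 20 min substrate/AmpLite Red step.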
# EPAC2 antag – EPAC2 (human) antagonism | Q8WZA2 | 360,000 tested, 0.18% active | EPAC2 GEF exchange of Rap1B-BODIPY-GDP, fluorescence | Potency, µM (doses to about 114 µM), inactives show at the top dose activity, negative = inhibition, actives largely listed as inhibitors; further: potency means the concentration at half of the fitted maximal effect; on the % scale 0 is the no-effect control and ±100 the full control effect; nearly all actives have a fitted effect of over 45% in size
# USP1 inh – inhibitors of human USP1/UAF1 deubiquitinase | O94782 | recombinant USP1/UAF1, Ub-Rhodamine cleavage fluorescence | AID 743255 | 390,000 tested, 0.23% active | Potency, µM (highest dose often 57.1 µM), for the others: top-dose activity change, negative = inhibition, hits mostly inhibitors; further: potency means the concentration at half of the fitted maximal effect; on the % scale 0 is the no-effect control and ±100 the full control effect; nearly all actives have a fitted effect of over 60% in size
#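 Step one: compound is pinned into 1nM USP1/UAF1 in HEPES pH 7.8 buffer with TCEP. Step two: 15 min room-temperature incubation. Step three: Ub-Rho (150nM final) starts cleavage, tracked by fluorescence over six one-minute reads.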
# The depositor's hits bear a star; ? = inconclusive; . = no result given. Sampled rows, rich in hits. Any-hit rate of the full collection: about 0.87%. Unless noted, the call rests on the fitted dose curve; in most records, active means well fitted curve in the direction sought with a large enough effect; inconclusive means small, poorly fitted or top-dose-only effect, or another doubt; inactive means no such curve, though single readings can be large; an effect the other way counts as inactive or inconclusive.
SMILES,EPAC2 ag,EPAC1 ag,EPAC1 antag,Coupling enz,EPAC2 antag,USP1 inh
CCOc1cc(/C=C2\SC(=Nc3ccc(CC)cc3)NC2=O)ccc1OCC(=O)O,2%,?,35µM*,10,3%,-10%
O=c1oc(-c2ccccc2)c(-c2ccccc2)c2ccccc12,4%,4%,-19%,.,45µM*,-23%
O=C(Nc1ccc(N2CCOCC2)cc1N1CCOCC1)c1ccc([N+](=O)[O-])cc1,3%,-11%,-15%,2,5%,-16%
Clc1cccc(C2=NOC(c3nnc(-c4ccccc4)o3)C2)c1 (stereo not given),23%,3%,-12%,2,-6%,-17%
Cc1cc(C)nc(Nc2nc(C(N)Cc3ccc(Cl)cc3)cs2)n1 (stereo not given),0%,-5%,-4%,.,10%,.
Oc1ccc(/C=N/N2CCOCC2)c(O)c1O,12%,-4%,10%,-48*,1%,?
COc1ccccc1N1CCN(C(=O)c2cc(C(C)(C)C)oc2C)CC1,3%,2%,25%,-7,6%,-21%
CSc1nsc(/C=C/Nc2ccc(O)cc2C)c1C#N,7%,-6%,-1%,-33*,27%,?
CCS(=O)(=O)n1nc(-c2ccco2)nc1SC,-5%,-6%,-3%,-76*,10%,-24%
CN1CCN(c2cc(N3CCN(C(=O)c4ccco4)CC3)c3c4c(onc24)-c2ccccc2C3=O)CC1,7%,8%,?,-23,-13%,?
CC(C)N1C(=O)S/C(=C/c2ccccc2OCc2ccc(C(=O)O)cc2)C1=O,-3%,-7%,-29%,11,0%,-22%
C=CCSc1n[nH]c(=O)n1-c1cccc(C(F)(F)F)c1,2%,-5%,7%,-3,4%,-2%
Cc1ccc2nc(SCC(=O)N3N=C(c4cccs4)CC3c3ccc(F)cc3)nc(=O)n2c1 (stereo not given),7%,1%,-4%,.,-11%,2%
CC(=O)Nc1ccc(N2CCCCC2)cc1,3%,3%,-10%,-1,-6%,-10%
O=C(O)c1ccc(NC2=C/C(=N/S(=O)(=O)c3cccs3)c3ccccc3C2=O)cc1,18%,-18%,50µM*,.,?,5µM*
Cc1ccc(S(=O)(=O)/N=C2/NC(=O)/C(=C\c3cc(Br)cc(Br)c3O)S2)cc1,0%,-2%,?,.,79µM*,?
CC1(C)Cc2ccccc2C2=NNC(=O)C2=N1,7%,-2%,2%,-57*,-17%,?
Cc1cc(O)c(C(C)C)cc1N=Cc1ccccc1O,13%,0%,-15%,-51*,-8%,?
C#CCOCCOCCOCCNc1nc(N2CCOCC2)nc(N2CCN(C(=O)[C@H](Cc3cc4ccccc4[nH]3)n3cc([C@@H](N)C(C)CC)nn3)CC2)n1 (stereo not given in full),1%,-4%,-8%,6,5%,45µM*
CC(C)(C#N)NC(=O)c1ccco1,9%,0%,-6%,1,-5%,13%
O=C1c2cccnc2C(=O)N1CO,2%,5%,-7%,0,0%,-16%
CCOC(=O)c1sc2nc3c(SCC(=O)O)cc(C(=O)c4cc(F)ccc4O)cn3c(=O)c2c1C,13%,89µM*,8.9µM*,9,?,1%
Cc1nc([N+](=O)[O-])cn1CCC#N,7%,5%,4%,3,6%,-5%
Cc1nnc(N2C(=O)C(O)=C(C(=O)c3ccco3)C2c2cccc([N+](=O)[O-])c2)s1 (stereo not given),13%,-3%,12%,.,23%,-15%
Cc1oc2c(c1C(=O)c1ccccc1)C(=O)C(=O)c1ccccc1-2,6%,24%,?,-78*,?,13µM*
O=C(C1CCN(c2ncnc3c2sc2cccc(F)c23)CC1)N1CCCC1,.,.,.,-44*,.,.
CN(C)c1ccc(-c2cc3ccccc3c(=O)o2)cc1,100µM*,-1%,12%,.,94%,-27%
O=[N+]([O-])c1cccc(/C([O-])=C(/C(=S)Nc2cccc3ccccc23)[n+]2ccccc2)c1,2%,4%,9%,-42*,-5%,-22%

# Screens deposited in PubChem by National Center for Advancing Translational Sciences (NCATS).
